Results as given in PubChem BioAssay (NCI).
About 79,000 compounds went through this panel and 15% of them were active in at least one assay; those are over-represented in the sample as a whole. A number with no mark means an inactive call. The source made the active and inactive calls. Cut-off read from the data, not from the text of the source: active = growth inhibition above about 70%; inactive = the rest.

Assays:
[1] = NCI Yeast Anticancer Drug Screen. Data for the rad50 strain (AID 155);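 note: 0% = growth of vehicle-only cultures of the same strain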; settings: S. cerevisiae rad50 strain growth inhibition; at 50.0 µM; stronger effect = higher value
How it was run: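 Compounds were tested on a yeast strain with an engineered DNA damage repair alteration; the reported value is growth inhibition normalised to vehicle treatment.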

[2] = NCI Yeast Anticancer Drug Screen. Data for the mec2-1 strain (AID 157); settings: S. cerevisiae mec2-1 strain, at 50.0 µM, stronger effect = higher value
How it was run: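 Readout is yeast growth inhibition, normalised to vehicle-treated controls, in the mec2-1 strain exposed to compound.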

[3] = NCI Yeast Anticancer Drug Screen. Data for the sgs1 mgt1 strain (AID 161);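 note: 0% = growth of cultures given vehicle only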; settings: S. cerevisiae sgs1 mgt1 strain, at 50.0 µM, stronger effect = higher value
How it was run: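 Percent growth inhibition was derived by comparing compound-exposed mutant yeast with vehicle-exposed cultures. The strain carries alterations in DNA damage repair.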

[4] = NCI Yeast Anticancer Drug Screen. Data for the cln2 rad14 strain (AID 165);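 note: 0% = growth equal to vehicle treated cultures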; settings: S. cerevisiae cln2 rad14 strain, at 50.0 µM, stronger effect = higher value
How it was run: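 Relative to vehicle controls, growth inhibition of compound-treated cln2 rad14 yeast was recorded.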

[5] = NCI Yeast Anticancer Drug Screen. Data for the bub3 strain (AID 167); settings: S. cerevisiae bub3 mutant strain, at 50.0 µM, stronger effect = higher value
How it was run: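 Growth of a checkpoint-deficient yeast mutant is measured after compound exposure. Values represent inhibition relative to vehicle.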

[6] = NCI Yeast Anticancer Drug Screen. Data for the mlh1 rad18 strain (AID 175); settings: S. cerevisiae mlh1 rad18 strain growth inhibition; at 50.0 µM; stronger effect = higher value
How it was run: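 Test agents were incubated with a yeast strain of defined genotype (DNA damage repair defect). Inhibition of growth was derived by comparison with vehicle-exposed cultures.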

SMILES	growth inhibition [1]	growth inhibition [2]	growth inhibition [3]	growth inhibition [4]	growth inhibition [5]	growth inhibition [6]
COC(=O)/C=C1\CCC(C)O1 (configuration not stated)	-1.35%	-26.6%	-27.7%	8%	-19.2%	16%
O=C(c1nc2ccc(Cl)cc2[nH]c1=O)C(O)c1ccccc1 (configuration not stated)	47.5%	6.95%	39.4%	42.9%	28.9%	41.8%
Nc1ccccc1/C(O)=C1/CCOC1=O	0.6%	-23.6%	2.15%	1.5%	15.3%	-3.2%
CC1(C)CC(=O)C(/C=N/C(=S)NCc2ccccc2)=C(O)C1	-35.4%	-49.1%	-16%	14.4%	-2.45%	-20.8%
Cc1c(C)c(C)c(S(=O)(=O)NCCNS(=O)(=O)c2c(C)c(C)c(C)c(C)c2C)c(C)c1C	5.7%	-16.4%	-0.7%	15.3%	-2.5%	1.7%
CC(=O)C(=Cc1ccc(Cl)c(Cl)c1)C(C)=O	99.5% (active)	99.7% (active)	99.7% (active)	99.6% (active)	99.5% (active)	99.5% (active)
COC1=C(OC)CCC(/C(C#N)=C/c2ccc(OC)c(OC)c2)=C1	18.8%	-3.45%	-10%	-11.8%	-0.9%	25.4%
CC1=NN(C(=O)c2ccc(Cl)cc2)C(=O)/C1=C/c1ccco1	-8.85%	-28.9%	-22.6%	9.25%	-2.7%	-24.1%
CC(C)(C)C(=O)Nc1ccc(NS(=O)(=O)c2ccccc2)cc1	6.85%	-4.3%	2.85%	1.8%	2.9%	-21.1%
COc1ccc(C(c2cc3c(cc2O)OCO3)n2ccnc2)cc1 (configuration not stated)	9.45%	11.8%	12.3%	-55.5%	12.1%	4.9%
Cc1cc(N(CCC#N)CCC#N)ccc1/C=C1N=C(/C=C\c2ccccc2)N(c2ccc(C(=O)O)cc2)C\1=O	-3.65%	-45.5%	-16.9%	-6.3%	-16.4%	-26.1%
NC(=O)N/N=C/c1ccccc1N	5.85%	-6.75%	0.95%	-22.1%	-8.65%	-2.7%
C=Nc1ccc([N+](=O)[O-])c(N=C)c1	-2.85%	-0.25%	-9.7%	-18%	2.7%	5.15%
CCC1C[N+]2(C)CCc3cc(OC)c(OC)cc3C2CC1=O (configuration not stated)	-10.2%	1.25%	12.8%	19.9%	1.35%	7%
Cc1ccc(S(=O)(=O)CC(=O)CC(=O)C(=O)Nc2ccc(C)cc2C)cc1	2.15%	-9.2%	-21.1%	2%	-8.55%	12.8%
COC(=O)C1CCCN1C(c1ccccc1)(c1ccccc1)c1ccccc1 (configuration not stated)	-9.45%	-2.2%	-11.5%	-2.15%	2.45%	-23.5%
COC(=O)C1OC2(CCCC3CC32)O[C@H]1C(=O)OC (some centres not stated)	-8.35%	-10.2%	-20.6%	-13.2%	-13.8%	6.35%
O=C(O)c1ccc2c(Cl)ccc3c2c1CC3	11.7%	-0.8%	9.05%	-32.5%	-26.2%	21.5%
O=C(CCCc1ccc([N+](=O)[O-])cc1)c1ccccc1	-5.85%	-5.55%	1.2%	-28.4%	3.5%	-4.65%
CC(C)(C)OC(=O)N1CCCC1=O	9.65%	13%	24.8%	22.3%	8.05%	28.5%
NCC(O)CSc1ccccc1 (configuration not stated)	-10.6%	4.15%	-6.85%	-16.7%	-1.3%	-6.8%

SMILES	growth inhibition [1]	growth inhibition [2]	growth inhibition [3]	growth inhibition [4]	growth inhibition [5]	growth inhibition [6]
O=C1OC(CC(=O)c2ccc(Cl)c(Cl)c2)C(Cl)=C1Cl (configuration not stated)	43.1%	12.3%	33.1%	29.9%	30%	52.7%
CC1C(=O)C2C1CS2(=O)=O (configuration not stated)	-0.9%	0.65%	5%	-59.1%	13%	-5.45%
CC(C(=O)O)N(C)C(=O)c1cnc2ccccc2n1 (configuration not stated)	-0.1%	-1.15%	-1.5%	23%	18.6%	-2%
Cc1[nH]c(=O)[nH]c(=O)c1C(=O)N(CCO)Cc1ccccc1	-39.5%	-21.4%	-24.9%	7.7%	11.7%	-15.9%
CCOC1(C)Oc2cc3c(cc2C(c2cc(OC)c(OC)c(OC)c2)C1C)OCO3 (configuration not stated)	12.4%	1.55%	-6.75%	-29.4%	1.4%	32.5%
Cc1ccc(C(C)C)cc1NC(=O)c1c(Cl)c(Cl)c(Cl)c(Cl)c1C(=O)O	14.6%	9.8%	23.9%	-32.4%	6.45%	23.3%
O=C1c2c(-c3ccccc3)ccc(-c3ccccc3)c2C(=O)c2c(-c3ccccc3)ccc(-c3ccccc3)c21	-4.4%	-3.4%	2.3%	-6.8%	-2.6%	-13.6%
CN(C)c1ccc(S(=O)c2ccc(N(C)C)cc2)cc1	-30.4%	-27.9%	-44.9%	-4.75%	-48.4%	-35%
CC1=C(C)C(=O)C=CC1=O	19.9%	6.3%	5.3%	-1%	3.95%	12%
CC(C)=CCC/C(C)=C\COC=O	23%	12.4%	18.9%	6.45%	13.8%	50.9%
CCOC(=O)Nc1c2ccccc2c(NC(=O)OCC)c2ccccc12	30.2%	8.9%	1%	12.8%	15%	-6%
COc1ccc(C(=O)COC(C)(C)C)cc1	-8.55%	-28.2%	-20%	-2.7%	-16.9%	-22.1%
O=S(=O)([O-])[O-].O=c1[nH]cnc2[nH]ncc12.O=c1[nH]cnc2[nH]ncc12.[Cu+2]	-22.1%	-7.95%	-47.2%	-32%	-18.7%	-18.1%
Nc1nc(Cl)nc(Nc2ccc(-c3cc4ccc(-c5ncc[nH]5)cc4[nH]3)cc2)n1	15.5%	45.5%	45.4%	31.7%	-3.6%	62.6%
COc1ccccc1NC(=O)C1=C(C)NC(C)=C(C(=O)Nc2ccccc2OC)C1C1=CC=COC1	-30.4%	-12.8%	-25.9%	-1.1%	13.1%	-15.5%
CCN(CC)CCn1cnc(C#N)c1N	4.45%	1.05%	-1.35%	-27.6%	1.65%	-0.2%
O=C1CNC(=O)N1Nc1ccccc1	-9.35%	-2.55%	-2.35%	-26.6%	4%	-5.3%
O=C1Oc2cc3c(c4cccc1c24)O[C@H](c1ccccc1)[C@@H](c1ccccc1)[C@@H]3c1ccc(Cl)cc1	-2.95%	11.2%	-2.4%	-5.15%	3.3%	9.3%
CCCCCCCCS(=O)(=O)NC	0.95%	-9.8%	-8.75%	-10%	16.4%	5.7%
CCOc1cc[n+]([O-])cc1C	-15.7%	-9.6%	1.45%	-8.2%	-3.75%	13.1%
CN(c1ccccc1)c1cc2c(cc1[N+](=O)[O-])no[n+]2[O-]	97.8% (active)	98.7% (active)	98.3% (active)	98% (active)	98.2% (active)	98.8% (active)
